Measured values as given in PubChem BioAssay (EPA / NIEHS).
Several values for one entry are separate records, joined by “and”; a condition that tells them apart may be missing. Equal values may be shown once. The source holds several records for some structures; these can differ, active in one and inactive in another. Activity calls are given as the source filed them. The calls were made as follows: active = hit-call score of the fitted dose curve at least 0.9, where 1 is the maximum; inactive = score below 0.9.

How the values were obtained:
[1] = read-out: Urokinase-type plasminogen activator receptor (uPAR), PLAUR (gene 5329); experiment: BSK_4H_uPAR: BioMAP Diversity Plus: 4H Assay for Urokinase-type plasminogen activator receptor (uPAR) Biomarker Activity (AID 2283030); details: primary human endothelial cells (HUVEC); actives raise or lower the signal
Summary of the method: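 Primary human umbilical vein endothelial cells were exposed to chemical for 24 h before cell-surface uPAR was quantified by ELISA. Activity was fitted bidirectionally against the DMSO negative control baseline.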

[2] = read-out: Vascular endothelial growth factor receptor 2 (Homo sapiens) (UniProt P35968); experiment: BSK_4H_VEGFRII: BioMAP Diversity Plus: 4H Assay for Vascular endothelial growth factor receptor 2 (VEGFR2) Biomarker Activity (AID 2283031); details: primary human endothelial cells (HUVEC); actives raise or lower the signal;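 as to AC50: cell-surface VEGFR2 protein level quantified by ELISA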
Summary of the method: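 Primary human umbilical vein endothelial cells in the BioMAP 4H system were dosed with test chemical, and 24 h later VEGFRII was measured by ELISA. Activity was fitted bidirectionally against DMSO as negative control and baseline.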

[3] = read-out: Human Leukocyte Antigen - DR isotype (HLADR), HLA-DRA (gene 3122); experiment: BSK_BE3C_HLADR: BioMAP Diversity Plus: BE3C Assay for Human Leukocyte Antigen - DR isotype (HLADR) Biomarker Activity (AID 2283032); details: primary human bronchial epithelial cells; actives raise or lower the signal
Summary of the method: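 Signal came from an ELISA for HLA-DR in human bronchial epithelial primary cells harvested 24 h after treatment; gain- and loss-of-signal fitting used DMSO controls as reference.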

[4] = read-out: Vascular cell adhesion molecule 1 (VCAM1), VCAM1 (gene 7412); experiment: BSK_4H_VCAM1: BioMAP Diversity Plus: 4H Assay for Vascular cell adhesion molecule 1 (VCAM1) Biomarker Activity (AID 2283033); details: primary human endothelial cells (HUVEC); actives raise or lower the signal;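 as to outcome: cell-surface VCAM-1 protein measured by ELISA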
Summary of the method: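 Endpoint derived from bidirectional fitting against DMSO controls of VCAM-1 ELISA signal in umbilical vein endothelial cells sampled at 24 h following treatment.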

[5] = read-out: Interferon-gamma inducible Protein 10 (IP10), CXCL10 (gene 3627); experiment: BSK_BE3C_IP10: BioMAP Diversity Plus: BE3C Assay for Interferon-gamma inducible Protein 10 (IP10) Biomarker Activity (AID 2283034); details: primary human bronchial epithelial cells; actives raise or lower the signal
Summary of the method: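 Using primary human bronchial epithelial cultures, the assay captures IP-10 by ELISA one day (24 h) after exposure. Parallel SRB staining of total protein flags overt cytotoxicity. Fits run bidirectionally relative to DMSO.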

[6] = read-out: Monokine induced gamma interferon (MIG), CXCL9 (gene 4283); experiment: BSK_BE3C_MIG: BioMAP Diversity Plus: BE3C Assay for Monokine induced gamma interferon (MIG) Biomarker Activity (AID 2283035); details: primary human bronchial epithelial cells; actives raise or lower the signal;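 as to outcome: MIG protein measured by ELISA in BE3C cultures after 24 h of dosing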
Summary of the method: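 Primary human bronchial epithelial cells treated for 24 h; MIG levels measured by ELISA, fitted bidirectionally versus DMSO. Parallel SRB total-protein staining assessed cytotoxicity.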

[7] = read-out: Transforming growth factor beta 1 (TGFb1), TGFB1 (gene 7040); experiment: BSK_BE3C_TGFb1: BioMAP Diversity Plus: BE3C Assay for Transforming growth factor beta 1 (TGFb1) Biomarker Activity (AID 2283036;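 as to outcome: TGF-b1 protein level measured by ELISA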); details: primary human bronchial epithelial cells; actives raise or lower the signal
Summary of the method: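 In this human primary bronchial epithelial system, an ELISA quantified TGF-b1 one day after dosing. Endpoint changes in either direction were fitted relative to DMSO.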

[8] = read-out: Plasminogen activator inhibitor-1 (PAI1), SERPINE1 (gene 5054); experiment: BSK_BE3C_PAI1: BioMAP Diversity Plus: BE3C Assay for Plasminogen activator inhibitor-1 (PAI1) Biomarker Activity (AID 2283037); details: primary human bronchial epithelial cells; actives raise or lower the signal
Summary of the method: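 PAI-1 biomarker levels in treated human bronchial epithelial cells are determined by ELISA at 24 h. Both increases and decreases relative to DMSO are fitted.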

[9] = read-out: urokinase plasminogen activator (uPA), PLAU (gene 5328); experiment: BSK_BE3C_uPA: BioMAP Diversity Plus: BE3C Assay for urokinase plasminogen activator (uPA) Biomarker Activity (AID 2283038); details: primary human bronchial epithelial cells; actives raise or lower the signal;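 as to outcome: uPA protein level quantified by ELISA in cell cultures; uPA read one day after compound addition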
Summary of the method: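 Human primary bronchial epithelial cells were exposed to chemical for 24 h, then uPA levels were measured by ELISA. Responses were fitted bidirectionally against DMSO as negative control and baseline. Parallel SRB staining of total protein gauged overt cytotoxicity.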

[10] = read-out: Urokinase-type plasminogen activator receptor (uPAR), PLAUR (gene 5329); experiment: BSK_BE3C_uPAR: BioMAP Diversity Plus: BE3C Assay for Urokinase-type plasminogen activator receptor (uPAR) Biomarker Activity (AID 2283039); details: primary human bronchial epithelial cells; actives raise or lower the signal;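 as to outcome: cells exposed to compound for one day before measurement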
Summary of the method: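 A uPAR ELISA serves as the readout, taken 24 h after treating primary human bronchial epithelial cells. Responses in either direction are fitted against DMSO, which defines baseline activity.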

| SMILES | outcome [1] | AC50 [2] | outcome [2] | AC50 [3] | outcome [3] | outcome [4] | outcome [5] | outcome [6] | outcome [7] | AC50 [8] | outcome [8] | outcome [9] | outcome [10] | AC50 [10] | AC50 [1] | AC50 [4] | AC50 [5] | AC50 [6] | AC50 [9] | AC50 [7] |
| --- | --- | --- | --- | --- | --- | --- | --- | --- | --- | --- | --- | --- | --- | --- | --- | --- | --- | --- | --- | --- |
| COC(=O)C(C)Oc1ccc(Oc2ccc(Cl)cc2Cl)cc1 (stereo not drawn) | inactive | 20 µM (active) | inactive | 9.71 µM (active) and 20 µM (active) | inactive | inactive | inactive | inactive | inactive | 32.5 µM (active) | inactive | inactive | inactive | – | – | – | – | – | – | – |
| CCOC(=O)CC(SP(=S)(OC)OC)C(=O)OCC (stereo not drawn) | inactive | – | inactive | – | inactive | inactive | inactive | inactive | inactive | – | inactive | inactive | inactive | – | – | – | – | – | – | – |
| COC(=O)c1ccccc1C(=O)OC | inactive | – | inactive | – | inactive | inactive | inactive | inactive | inactive | – | inactive | inactive | inactive | – | – | – | – | – | – | – |
| O=C(Nc1ccccc1)Nc1ccnc(Cl)c1 | inactive | – | inactive | 34.7 µM (active) | – | inactive | inactive | inactive | inactive | – | inactive | inactive | – | 0.807 µM (active) | – | – | – | – | – | – |
| N#Cc1cc(Br)c(O)c(Br)c1 | – | – | inactive | 11.9 µM (active) | – | – | – | inactive | inactive | 12.8 µM (active) | – | inactive | inactive | – | 16.9 µM (active) | 32 µM (active) | 23.5 µM (active) | – | – | – |
| CNC(=O)ON=CC(C)(C)SC | inactive | – | inactive | – | inactive | inactive | inactive | inactive | inactive | – | inactive | inactive | inactive | – | – | – | – | – | – | – |
| CC1COC(Cn2cncn2)(c2ccc(Oc3ccc(Cl)cc3)cc2Cl)O1 (stereo not drawn) | – | – | inactive | 20 µM (active) | – | – | – | – | inactive | 20 µM (active) | – | – | – | 30.3 µM (active) | 24.3 µM (active) | 32.2 µM (active) | 31.7 µM (active) | 29.3 µM (active) | 20 µM (active) | – |
| N#CC(CCc1ccc(Cl)cc1)(Cn1cncn1)c1ccccc1 (stereo not drawn) | inactive | – | inactive | 31.2 µM (active) | – | inactive | – | inactive | inactive | – | inactive | inactive | inactive | – | – | – | 33.7 µM (active) | – | – | – |
| Fc1ccc(Oc2ccnc3cc(Cl)cc(Cl)c23)cc1 | – | 27.2 µM (active) | – | 24.3 µM (active) | – | – | – | – | – | 30.3 µM (active) | – | – | – | 34.2 µM (active) | 32.1 µM (active) | 30.1 µM (active) | 28.7 µM (active) | 34.3 µM (active) | 36.5 µM (active) | 32.9 µM (active) |
